Assay results published in PubChem BioAssay (Tox21).
Inconclusive results are not listed. Entries that show only a call come without a potency. The source made the active and inactive calls. Calls come from the whole dose curve; as a rule, active = well fitted cell-killing curve with a large enough effect in the repeat runs (not every such curve was filed as active); inconclusive = weak or mixed curves, or effect the other way; inactive = no such curve, though single readings can be large or run the other way.

Test: qHTS assay to identify small molecule antagonists of the estrogen related receptor signaling pathway with the pleiotropic PPARgamma coactivator (PGC) from Tox21 10K library - cell viability counter screen (AID 1224840); note: nearly all actives have a fitted effect of over 40% in size
Conditions: PGC/ERR reporter cells viability, CellTiter-Fluor, 17.5 h; series mostly up to 92.4 µM
Procedure, shortened: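 Seeded PGC/ERR cells (2,000/well, 6 h, 37 C/5% CO2) get compound by pin tool; 17.5 h incubation at 37 C; CellTiter-Fluor added, 30 min, fluorescence measured.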

Q: Which Potency does the source give for `CC(C)(C)c1nnc(NS(=O)(=O)c2ccccc2)s1` here?
A: inactive

Q: Which Potency does the source give for `c1ccc(CC2=NCCN2)cc1` here?
A: inactive

Q: For `CCCCCCCCCCCCN(CCCCCCCCCCCC)CCCCCCCCCCCC`, which Potency is on record?
A: inactive

Q: With `COC(C)(C)CCCC(C)CC=O` (stereo not given) as the molecule, how does the Potency read?
A: inactive

Q: Which Potency does the source give for `C=CCS(=O)(=O)O` here?
A: inactive

Q: Which Potency does the source give for `COCCCOCCCOC` here?
A: inactive

Q: With `NS(=O)(=O)c1ccc(C(=O)O)cc1` as the molecule, how does the Potency read?
A: inactive

Q: With `COc1c(N2C[C@@H]3CCCN[C@@H]3C2)c(F)cc2c(=O)c(C(=O)O)cn(C3CC3)c12` as the molecule, how does the Potency read?
A: inactive

Q: For `COC(=O)c1ccc(C)cc1C1=NC(C)(C(C)C)C(=O)N1` (stereo not given), which Potency is on record?
A: inactive

Q: With `CS(=O)(=O)O` as the molecule, how does the Potency read?
A: inactive

Q: Which Potency does the source give for `CC(=O)c1ccccc1O` here?
A: inactive

Q: With `Cc1ccc(C#N)cc1` as the molecule, how does the Potency read?
A: inactive

Q: Which Potency does the source give for `O=C(O)c1ccccc1OP(=O)(O)O` here?
A: inactive

Q: With `O=c1[nH]c(=O)n([C@H]2C[C@H](O)[C@@H](CO)O2)cc1I` as the molecule, how does the Potency read?
A: inactive

Q: For `CC(C)NC(=O)NC(C)C`, which Potency is on record?
A: inactive

Q: For `CCOC(=O)[C@H](CCc1ccccc1)N[C@@H](C)C(=O)N1[C@H](C(=O)O)C[C@@H]2CCC[C@@H]21`, which Potency is on record?
A: inactive

Q: With `COc1cc(C(=O)N2CCCCCCC2)cc(OC)c1OC` as the molecule, how does the Potency read?
A: inactive

Q: For `O=C(O)CCCc1ccccc1`, which Potency is on record?
A: inactive

Q: With `CO/N=C(/C(=O)N[C@@H]1C(=O)N2C(C(=O)OCOC(=O)C(C)(C)C)=C(C)CS[C@H]12)c1csc(N)n1` as the molecule, how does the Potency read?
A: inactive

Q: For `Cc1cc2c(cc1S(N)(=O)=O)S(=O)(=O)CCC2`, which Potency is on record?
A: inactive

Q: Which Potency does the source give for `Cc1cc(O)cc2c1O[C@](C)(CCC[C@H](C)CCC[C@H](C)CCCC(C)C)CC2` here?
A: inactive

Q: Which Potency does the source give for `CCOC(=O)c1c(C)n(C)c2ccc(O)cc12` here?
A: inactive

Q: For `O=C(CCCN1CCN(c2ccccn2)CC1)c1ccc(F)cc1`, which Potency is on record?
A: inactive

Q: For `CCS(=O)(=O)c1ccc(OC)c(C(=O)OC)c1`, which Potency is on record?
A: inactive

Q: Which Potency does the source give for `CC1=CC(C)C(C=O)CC1` (stereo not given) here?
A: inactive

Q: Which Potency does the source give for `CCOC(=O)C(=O)OCC` here?
A: inactive

Q: With `Cn1c(N)c(N=O)c(=O)n(C)c1=O` as the molecule, how does the Potency read?
A: inactive

Q: Which Potency does the source give for `Cc1sccc1Br` here?
A: inactive

Q: With `CCCCCSCCCCC` as the molecule, how does the Potency read?
A: inactive

Q: For `CC(=O)OCC(=O)[C@@]1(O)CCC2C3CCC4=CC(=O)CC[C@]4(C)C3[C@@H](O)C[C@@]21C` (stereo not given in full), which Potency is on record?
A: inactive

Q: For `O=Cc1cccc([N+](=O)[O-])c1`, which Potency is on record?
A: inactive

Q: With `CN(C(=O)c1c(O)c2ccccc2n(C)c1=O)c1ccccc1` as the molecule, how does the Potency read?
A: inactive

Q: For `CC(C)CCCC(C)N` (stereo not given), which Potency is on record?
A: inactive

Q: Which Potency does the source give for `CCCCOCCOCCOCCCC` here?
A: inactive

Q: For `NS(=O)(=O)c1cc(C(=O)O)cc(N2CCCC2)c1Oc1ccccc1`, which Potency is on record?
A: inactive
